This is part of a sample that, as a whole, favours compounds with a hit. Of some 83,000 tested, about 20% had one in any assay.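 Percent growth is the endpoint: 0 to 100 indicates growth inhibition (40 means 60% inhibition), 0 means no net growth, and negative values indicate cell death.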 Values without a mark were called inactive. Calls of active or inactive are those of the source. Rule for the calls: active = growth percent below 10; inactive = the rest.
What was measured:
Test in all cases: NCI-60 one-dose screen, 48 h (100 = growth as untreated, 0 = no growth, -100 = all killed)
Conditions in all cases: 10 µM unless noted
T-47D breast = system: T-47D breast
BT-549 breast = system: BT-549 breast
MDA-MB-435 melanoma = system: MDA-MB-435 melanoma
SW-620 colon = system: SW-620 colon
MCF7 breast = system: MCF7 breast
HCT-116 colon = system: HCT-116 colon
HCC-2998 colon = system: HCC-2998 colon
KM12 colon = system: KM12 colon

SMILES	growth (T-47D breast)	growth (BT-549 breast)	growth (MDA-MB-435 melanoma)	growth (SW-620 colon)	growth (MCF7 breast)	growth (HCT-116 colon)	growth (HCC-2998 colon)	growth (KM12 colon)
O=C1NC(=C(Cl)Cl)/C(=N/S(=O)(=O)NCCc2c[nH]c3ccccc23)N1	47.1%	9.16% (active)	25.1%	54.3%	14.2%	34.9%	98.3%	-4.6% (active)
COc1cc2c(cc1O)[C@@]1(C)[C@H](c3ccccc3Br)OC(=O)N1CC2	65.4%	92.8%	92.1%	104%	99.1%	77.1%	99%	89.7%
Cc1ccccc1CNc1c2ccccc2nc2ccccc12	24.6%	55.9%	23.9%	13.8%	6.93% (active)	7.9% (active)	16.2%	16.9%
Cc1cc2nc3c4ccccc4n(CCN(C)C)c3nc2cc1C	32.2%	53.1%	8.26% (active)	-30.8% (active)	-0.456% (active)	7.19% (active)	22.1%	17.4%
COc1ccc(C2=NN(C(C)=O)C(c3ccc(Oc4ccnc5cc(Cl)ccc45)c(OC)c3)C2)cc1 (configuration not stated)	16.2%	79.5%	57%	74.3%	37.6%	25%	57.2%	72.9%
O=c1nc(Nc2nc3ccccc3s2)[nH]c(=O)c2ccccc12	78.9%	97.5%	99.9%	101%	92.2%	103%	98.4%	98.5%
CN(C)Cc1ccc(C(=O)Nc2ccc3ncnc(Nc4ccc(Oc5cccc(F)c5)c(Cl)c4)c3c2)cc1	10%	80.2%	-89.4% (active)	-73.1% (active)	-62.1% (active)	-39.7% (active)	-65.3% (active)	-5.02% (active)
Cc1ccccc1OCC(O)COc1ccccc1C	88.7%	79.4%	94.6%	103%	90.7%	103%	573%	103%
CCNc1nc(-c2ccc(F)cc2)c(C#N)c(=O)n1C	39.3%	42.1%	75.2%	69.3%	63.4%	52.1%	88.8%	72.1%
Cn1cc(-c2ccc3cc(-c4ccc(CC(=O)Nc5cc(C(C)(C)C)on5)cc4)cnc3c2)cn1	34.5%	33%	17.1%	12.8%	40.8%	9.3% (active)	57.8%	9.57% (active)
C[C@@H]1CC[C@@]2(OC1)O[C@H]1C[C@H]3[C@@H]4CC=C5C[C@@H](O[C@@H]6O[C@H](CO)[C@@H](O[C@@H]7O[C@@H](CO)[C@H](O)[C@H]7O)[C@H](O)[C@H]6O[C@@H]6O[C@@H](C)[C@H](O)[C@@H](O)[C@H]6O)CC[C@]5(C)[C@H]4CC[C@]3(C)[C@H]1[C@@H]2C	-22.6% (active)	-59.4% (active)	-92.8% (active)	-86.4% (active)	-87.9% (active)	-84% (active)	-75.9% (active)	-90.6% (active)
C/C(=N\Nc1nc(C)cs1)c1cc2ccccc2o1	21.4%	99.3%	105%	100%	74.2%	79.3%	112%	95.5%
CCCCCCCCCCCCCCCCCCOc1ccccc1CC(=O)OCC[N+]1(C)CCOCC1	84.9%	82.9%	82.4%	77.1%	79.8%	65.6%	71.8%	65.8%
C#CCOc1ccc2ncnc(Nc3cccc(NC(=O)CCl)c3)c2c1	85.2%	68.6%	81.7%	33.5%	41.9%	22.9%	99.4%	71%
O=C(NCc1ccccc1O)c1cccc2ccccc12	59.7%	68.8%	76.9%	87.6%	83.9%	69.1%	89.9%	85%
COc1cc(-c2nc(SCCC(C)C)nc(N3CCOCC3)c2C#N)cc(OC)c1OC	13.9%	79.9%	85.6%	27.7%	58.9%	5.13% (active)	91.7%	38%
O=C(N/N=C/c1ccc(O)cc1O)c1ccc(Nc2ccnc(C(F)(F)F)c2)cc1	4.87% (active)	41.5%	44.7%	49.3%	25.5%	27.5%	64.7%	57.2%
CCN=C1C=CC(=C(c2ccc(N(C)C)cc2)c2ccc(N(C)C)cc2)c2ccccc21	-22.8% (active)	-35.2% (active)	-35.2% (active)	-9.44% (active)	-9.8% (active)	-51.6% (active)	-40.8% (active)	-86.1% (active)
CN(CCC#N)c1ccc(/C=C2\NC(=O)NC2=O)cc1	112%	51.4%	93.1%	99.8%	102%	91.2%	96.7%	101%
Cn1cc(-c2nonc2-c2c[nH]c3ccc(F)cc23)c2cc(Br)ccc21	14.8%	65.9%	51%	64.5%	32.2%	35.1%	40.1%	29.4%
COCC[C@H]1CCC/C=C/[C@@H]2C[C@H](O)C[C@H]2[C@H](O)/C=C/C(=O)O1	-10.9% (active)	5.84% (active)	9.56% (active)	-20.8% (active)	-8.53% (active)	-66.7% (active)	2.4% (active)	-51.4% (active)
Cc1c(Cl)cccc1C(=O)Nc1nc2c(s1)CN(C(=O)Nc1cccc(C(F)(F)F)c1)CC2	46%	33.6%	-22% (active)	33.4%	12.6%	13.3%	11.7%	14.5%
Nc1c(C(=O)O)cc(Cl)cc1[N+](=O)[O-]	95.6%	109%	105%	99.5%	95.2%	94.6%	95.1%	105%
C=CCn1c(SCC(=O)Nc2ccc(C(=O)/C=C/c3cc(OC)c(OC)c(OC)c3)cc2)nnc1-c1cc(-c2ccc(OC)cc2)nc2ccccc12	84.9%	90.1%	100%	90.8%	64.4%	67.8%	107%	94%
Oc1c(CN2CCCC2)cc(COCc2ccccc2)c2cccnc12	5.66% (active)	27.2%	33.5%	22.3%	10% (active)	9.16% (active)	49.7%	28.7%
CC(C)(C)c1cc(C=Nc2cccc(C(F)(F)F)c2)c(O)c(C(C)(C)C)c1	88.5%	106%	108%	101%	97.7%	94.1%	108%	102%
Cc1cscc(C)c1=S	96%	99.7%	104%	50.5%	59.4%	61.2%	103%	104%
COc1cc(Nc2c3ccc(Cl)cc3nc3ccc(OC)cc23)c2ncccc2c1	48.6%	56.2%	65.6%	45.7%	40.3%	26%	44.8%	39.3%
O=C(/C=C/c1cccc(Cl)c1)c1cccc(OCCCCOc2cccc(C(=O)/C=C/c3cccc(Cl)c3)c2)c1	75.8%	92.6%	70.9%	75.1%	12.6%	-13.7% (active)	85.5%	70.5%

Reference: PubChem BioAssay (NCI)
